Measurements from PubChem BioAssay (Tox21).
Results filed as inconclusive are left out. Activity calls are given as the source filed them. Unless noted, calls come from the whole dose curve; as a rule, active = well fitted curve in the direction sought with a large enough effect in the repeat runs; inconclusive = weak or mixed curves; inactive = no such curve, though single readings can be large; an effect the other way counts as inactive or inconclusive.

Key:
[1] = qHTS assay to identify small molecule antagonists of the androgen receptor (AR) signaling pathway using the MDA cell line in the presence of 0.5 nM R1881 - cell viability counter screen (AID 1259242); note: nearly all actives have a fitted effect of over 45% in size; note: potency is the fitted concentration of half-maximal effect
Procedure, shortened: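 Cells seeded at 3,000/well and allowed 5 hr at 37C, 0% CO2 before compound transfer and R1881 (0.5 nM final) addition; 16 hr later, live-cell protease fluorescence indicated cytotoxicity.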

[2] = target: Estrogen receptor (Homo sapiens) (UniProt P03372); assay: qHTS assay to identify small molecule antagonists of the estrogen receptor alpha (ER-alpha) signaling pathway using the BG1 cell line in the presence of 0.1 nM 17-beta-estradiol (AID 1259244); note: nearly all actives have a fitted effect of over 50% in size; note: potency is the fitted concentration of half-maximal effect
Procedure, shortened: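 Luciferase signal from VM7Luc4E2 ERE-reporter cells, co-dosed with test compound and 0.1 nM final 17beta-estradiol for 22 h, read with ONE-Glo.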

[3] = qHTS assay to identify small molecule HDAC inhibitors (AID 1259364); note: potency is the fitted concentration of half-maximal effect;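 note: wild-type HCT-116 cells with endogenous class I/II HDAC activity; nearly all actives have a fitted effect of over 45% in size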
Procedure, shortened: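 HCT-116 wt cells, 1,500/well, overnight attach. Compounds (DMSO) 2 h, 37 °C. HDAC-Glo I/II, 30 min RT. Luminescence.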

[4] = qHTS assay to identify small molecule HDAC inhibitors - cell viability counter screen (AID 1259365); note: series mostly up to about 92 µM; nearly all actives have a fitted effect of over 50% in size
Procedure, shortened: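 After overnight seeding at 1,500 cells per well, wild-type HCT-116 cultures took up compounds in DMSO for 2hr at 37 C. Viable cell content came from luminescence with CellTiter-Glo.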

[5] = qHTS assay to identify small molecule agonists of the sonic hedgehog signaling (Shh) pathway - cell viability counter screen (AID 1259366); note: nearly all actives have a fitted effect of over 50% in size; note: potency is the fitted concentration of half-maximal effect
Procedure, shortened: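 Same-well cytotoxicity read. Gli1-Luc reporter 3T3 cells; compounds 24hr, 37C/5% CO2; CellTiter-Fluor fluorescence.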

[6] = qHTS assay to identify small molecule agonists of the sonic hedgehog signaling (Shh) pathway (AID 1259368; calls by dose curve; note: nearly all actives have a fitted effect of over 15% in size; note: potency is the fitted concentration of half-maximal effect)
Procedure, shortened: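 Following a 24 hr incubation with DMSO-dissolved compounds at 37 C, 5% CO2, Gli1-Luc NIH/3T3-derived cells received luciferase reagent for 30 min at room temperature prior to luminescence measurement.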

[7] = target: Estrogen receptor beta (Homo sapiens) (UniProt Q92731); assay: qHTS assay to identify small molecule antagonists of the estrogen receptor beta (ER-beta) signaling pathway (AID 1259378; active = well fitted inhibition curve with a large enough effect in the signal ratio in the repeat runs, not every such curve was filed as active; the % refers to the signal ratio)
Procedure, shortened: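 Antagonist mode: compounds added to beta-lactamase reporter HEK293T ER-beta-UAS cells stimulated with E2 (1nM final), 16 hr at 37C. LiveBLAzer B/G FRET substrate, 2 hours room temperature, fluorescence read-out.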

[8] = qHTS assay to identify small molecule agonists of the estrogen receptor beta (ER-beta) signaling pathway - cell viability counter screen (AID 1259380); note: nearly all actives have a fitted effect of over 30% in size
Procedure, shortened: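 Compounds dissolved in DMSO were pin-transferred onto ER-beta-UAS-bla HEK293T cells that had settled 6 hr, and exposure ran 16 hr at 37C. Following the reporter read, CellTiter-Glo luminescence after 30 min at room temperature indicated cytotoxicity.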

[9] = qHTS assay to identify small molecule antagonists of the estrogen receptor beta (ER-beta) signaling pathway - cell viability counter screen (AID 1259382);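 note: HEK293T cells carrying ER-beta-UAS-bla reporter stimulated with estradiol; series mostly up to about 92 µM; nearly all actives have a fitted effect of over 55% in size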
Procedure, shortened: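 CellTiter-Glo ATP luminescence measured after the LiveBLAzer read in the same wells; ER-beta-UAS-bla HEK293T cells, 16 hr compound treatment with 1nM 17-beta-estradiol agonist at 37C, 5% CO2.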

[10] = target: Estrogen receptor (Homo sapiens) (UniProt P03372); assay: qHTS assay to identify small molecule agonists of the estrogen receptor alpha (ER-alpha) signaling pathway in the presence of an antagonist (AID 1259383; calls by dose curve; note: top concentration of the series differs between compounds; nearly all actives have a fitted effect of over 15% in size)
Procedure, shortened: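 Luminescent ERE-luciferase reporter, VM7Luc4E2 cells (endogenous ER-alpha); 10.0nM ICI-182,780 final; 15-point compound titration; 22hr at 37C; ONE-Glo, 30min RT.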

[11] = qHTS assay to identify small molecule agonists or antagonists of the thyroid stimulating hormone receptor (TSHR) signaling pathway - wild type cell line counter screen (AID 1259384; calls by dose curve)
Procedure, shortened: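 Counter screen in untransfected Hek293: compounds (15-point titration, triplicate) plus phosphodiesterase inhibitor Ro20-1724 added after 18 h plating; 30 min RT. Intracellular cAMP via competitive d2/cryptate immunoassay, 1 h incubation.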

[12] = target: Thyrotropin receptor (Homo sapiens) (UniProt P16473); assay: qHTS assay to identify small molecule antagonists of the thyroid stimulating hormone receptor (TSHR) signaling pathway (AID 1259385; calls by dose curve; note: nearly all actives have a fitted effect of over 20% in size)
Procedure, shortened: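 Antagonist mode: compound-treated TSHR-expressing HEK293 cells were stimulated with 1.5 ng/mL TSH (final) in presence of Ro20-1724 for 30 min at RT. HTRF cAMP detection after 1 h; each compound tested at 15 concentrations, triplicate.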

[13] = qHTS assay to identify small molecule antagonists of the sonic hedgehog signaling (Shh) pathway - cell viability counter screen (AID 1259367); note: nearly all actives have a fitted effect of over 55% in size; note: potency is the fitted concentration of half-maximal effect
Procedure, shortened: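 CellTiter-Fluor signal in conditioned medium-stimulated 3T3 Gli1-Luc cells, 23 hr compound exposure, 37C.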

[14] = target: Estrogen receptor beta (Homo sapiens) (UniProt Q92731); assay: qHTS assay to identify small molecule agonists of the estrogen receptor beta (ER-beta) signaling pathway (AID 1259377; active = well fitted activation curve with a large enough effect in the signal ratio in the repeat runs, not every such curve was filed as active; the % refers to the signal ratio)
Procedure, shortened: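 Read-out: beta-lactamase FRET fluorescence. Cell line: ER-beta-UAS-bla HEK293T in 2% charcoal-stripped FBS. Exposure: 16 hr at 37C. Substrate step: 2 h at room temperature.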

[15] = qHTS assay to identify small molecule agonists of the androgen receptor (AR) signaling pathway in the presence of an antagonist - cell viability counter screen (AID 1259379); note: nearly all actives have a fitted effect of over 25% in size; note: potency is the fitted concentration of half-maximal effect
Procedure, shortened: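 Each compound was tested at 15 concentrations on MDA-kb2 cells in the presence of 3.0uM nilutamide. Viability was measured by CellTiter-Fluor fluorescence after a 16 hr incubation at 37C in a CO2-free atmosphere.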

[16] = target: Androgen receptor (Homo sapiens) (UniProt P10275); assay: qHTS assay to identify small molecule agonists of the androgen receptor (AR) signaling pathway in the presence of an antagonist (AID 1259381; calls by dose curve; note: nearly all actives have a fitted effect of over 15% in size)
Procedure, shortened: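 Plated MDA-kb2 cells (3,000/well) were pre-incubated 5hr, given nilutamide (3.0uM final) or buffer, then dosed with compounds in DMSO at 15 concentrations. Luciferase activity was quantified by luminescence after 16hr at 37C.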

[17] = qHTS assay to identify small molecule antagonists of the sonic hedgehog signaling (Shh) pathway (AID 1259369; calls by dose curve; note: nearly all actives have a fitted effect of over 45% in size; note: potency is the fitted concentration of half-maximal effect)
Procedure, shortened: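 Read-out is luminescence from a firefly luciferase gene controlled by the Gli1 response element, in 3T3Gli1-Luc cells pre-incubated 4hr then exposed to compounds and conditioned medium for 24hr.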

[18] = target: Androgen receptor (Homo sapiens) (UniProt P10275); assay: qHTS assay to identify small molecule antagonists of the androgen receptor (AR) signaling pathway using the MDA cell line in the presence of 0.5 nM R1881 (AID 1259243); note: nearly all actives have a fitted effect of over 50% in size; note: potency is the fitted concentration of half-maximal effect
Procedure, shortened: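 Luminescence from an AR/GR-responsive MMTV-luciferase construct in MDA-kb2 breast carcinoma cells, read 30 min after ONE-Glo, following 16 hr co-treatment with compounds and 0.5 nM R1881.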

Measured: Potency

Sequence of Estrogen receptor (Homo sapiens) (P03372 whole entry, looked up): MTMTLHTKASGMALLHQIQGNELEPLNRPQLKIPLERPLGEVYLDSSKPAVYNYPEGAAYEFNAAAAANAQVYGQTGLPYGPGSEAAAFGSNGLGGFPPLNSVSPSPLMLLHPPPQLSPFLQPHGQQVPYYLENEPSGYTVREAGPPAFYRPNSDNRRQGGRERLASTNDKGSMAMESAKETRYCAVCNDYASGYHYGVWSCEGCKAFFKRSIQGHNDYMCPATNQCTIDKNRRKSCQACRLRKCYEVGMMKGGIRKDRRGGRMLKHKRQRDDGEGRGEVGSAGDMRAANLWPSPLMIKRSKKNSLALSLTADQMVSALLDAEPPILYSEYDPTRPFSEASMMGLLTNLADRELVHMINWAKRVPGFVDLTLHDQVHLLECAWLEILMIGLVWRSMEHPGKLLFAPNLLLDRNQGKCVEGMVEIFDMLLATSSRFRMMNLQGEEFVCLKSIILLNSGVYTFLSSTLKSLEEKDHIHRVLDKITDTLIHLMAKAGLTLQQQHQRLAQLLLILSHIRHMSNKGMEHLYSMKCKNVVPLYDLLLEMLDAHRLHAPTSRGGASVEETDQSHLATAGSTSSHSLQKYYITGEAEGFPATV
Sequence of Thyrotropin receptor (Homo sapiens) (P16473 whole entry, looked up): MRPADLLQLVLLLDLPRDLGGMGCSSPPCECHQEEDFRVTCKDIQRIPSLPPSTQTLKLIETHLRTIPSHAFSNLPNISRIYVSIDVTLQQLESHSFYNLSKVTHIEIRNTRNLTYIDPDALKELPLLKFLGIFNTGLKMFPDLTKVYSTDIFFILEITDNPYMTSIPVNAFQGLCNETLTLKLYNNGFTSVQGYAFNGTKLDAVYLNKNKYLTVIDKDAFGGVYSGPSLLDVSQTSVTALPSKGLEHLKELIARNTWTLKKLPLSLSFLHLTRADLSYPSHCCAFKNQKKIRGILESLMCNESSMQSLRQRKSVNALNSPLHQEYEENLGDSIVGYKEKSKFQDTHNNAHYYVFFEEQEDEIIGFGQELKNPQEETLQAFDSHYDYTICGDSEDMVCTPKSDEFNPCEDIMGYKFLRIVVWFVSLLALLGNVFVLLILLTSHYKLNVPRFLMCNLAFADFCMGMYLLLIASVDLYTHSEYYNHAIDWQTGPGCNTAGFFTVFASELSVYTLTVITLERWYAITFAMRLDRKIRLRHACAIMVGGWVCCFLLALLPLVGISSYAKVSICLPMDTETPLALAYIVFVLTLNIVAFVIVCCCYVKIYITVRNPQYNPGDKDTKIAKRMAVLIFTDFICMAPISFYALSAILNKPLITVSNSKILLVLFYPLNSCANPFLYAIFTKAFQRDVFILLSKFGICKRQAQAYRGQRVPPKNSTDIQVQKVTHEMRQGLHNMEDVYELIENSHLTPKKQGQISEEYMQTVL
Sequence of Androgen receptor (Homo sapiens) (P10275 whole entry, looked up): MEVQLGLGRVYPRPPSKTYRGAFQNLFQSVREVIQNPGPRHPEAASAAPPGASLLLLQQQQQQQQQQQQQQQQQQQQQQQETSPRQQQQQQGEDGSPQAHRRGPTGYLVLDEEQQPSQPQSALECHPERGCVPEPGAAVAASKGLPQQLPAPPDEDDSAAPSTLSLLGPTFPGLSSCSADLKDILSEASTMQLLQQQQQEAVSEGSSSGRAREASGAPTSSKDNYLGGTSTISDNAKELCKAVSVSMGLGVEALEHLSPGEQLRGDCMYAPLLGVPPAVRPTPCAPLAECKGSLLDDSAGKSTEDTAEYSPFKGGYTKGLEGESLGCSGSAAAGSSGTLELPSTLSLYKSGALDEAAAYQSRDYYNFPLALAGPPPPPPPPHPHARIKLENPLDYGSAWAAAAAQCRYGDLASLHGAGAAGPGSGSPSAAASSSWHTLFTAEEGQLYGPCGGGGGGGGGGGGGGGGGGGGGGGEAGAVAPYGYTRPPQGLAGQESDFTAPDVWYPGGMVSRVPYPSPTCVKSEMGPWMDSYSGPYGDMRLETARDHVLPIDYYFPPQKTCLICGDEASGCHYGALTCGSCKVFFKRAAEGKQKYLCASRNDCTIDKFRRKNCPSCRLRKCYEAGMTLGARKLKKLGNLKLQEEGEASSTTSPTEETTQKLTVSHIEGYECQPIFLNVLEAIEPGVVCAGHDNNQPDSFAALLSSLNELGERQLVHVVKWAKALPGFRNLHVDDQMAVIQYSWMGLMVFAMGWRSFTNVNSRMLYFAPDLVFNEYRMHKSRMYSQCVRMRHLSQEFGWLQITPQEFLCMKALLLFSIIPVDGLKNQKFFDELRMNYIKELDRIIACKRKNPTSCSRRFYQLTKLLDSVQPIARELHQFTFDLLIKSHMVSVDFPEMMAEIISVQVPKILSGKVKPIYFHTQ
Sequence of Estrogen receptor beta (Homo sapiens) (Q92731 whole entry, looked up): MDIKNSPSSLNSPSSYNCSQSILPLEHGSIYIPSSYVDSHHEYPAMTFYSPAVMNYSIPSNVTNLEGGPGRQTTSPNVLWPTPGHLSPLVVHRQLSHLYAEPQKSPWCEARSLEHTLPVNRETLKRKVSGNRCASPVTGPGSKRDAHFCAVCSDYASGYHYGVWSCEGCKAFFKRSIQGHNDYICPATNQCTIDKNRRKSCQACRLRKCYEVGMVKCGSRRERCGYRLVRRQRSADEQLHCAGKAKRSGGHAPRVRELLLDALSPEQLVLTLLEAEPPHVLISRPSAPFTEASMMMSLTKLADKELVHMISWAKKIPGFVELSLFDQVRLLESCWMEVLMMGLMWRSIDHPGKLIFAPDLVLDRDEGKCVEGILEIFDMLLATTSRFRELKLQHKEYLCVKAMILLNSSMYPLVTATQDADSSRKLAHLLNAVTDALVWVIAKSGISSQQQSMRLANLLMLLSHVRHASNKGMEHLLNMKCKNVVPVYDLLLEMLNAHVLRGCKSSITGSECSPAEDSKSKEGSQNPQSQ

NC(=O)C(Cl)(Cl)Cl
not listed: [13] | [14] | [15] | [16] | [17] | [18]
inactive: all other assays above

CC(C)=CCOc1c2occc2cc2ccc(=O)oc12
not listed: [1] | [6] | [17] | [18]
inactive: all other assays above

CCc1ccc(C(=O)NN(C(=O)c2cc(C)cc(C)c2)C(C)(C)C)cc1
active: [5] 2.17 µM | [13] 2.43 µM
inactive: [3] | [4] | [17] | [15] | [9] | [10] | [11] | [12]

COP(=O)(OC)O/C(=C/Cl)c1cc(Cl)c(Cl)cc1Cl
active: [18] 45.7 µM | [2] 57.5 µM
inactive: [3] | [4] | [5] | [13] | [6] | [16] | [9] | [10] | [11]

ClCCCCBr
not listed: [2] | [5] | [10] | [16] | [18]
inactive: all other assays above

O=C(Nc1ccccc1)Nc1cnns1
active: [3] 30.6 µM
not listed: [2] | [7] | [8] | [16] | [17] | [18]
inactive: all other assays above

Clc1ccc(C2(Cn3cncn3)CC(Br)CO2)c(Cl)c1 (configuration not stated)
active: [2] 68.2 µM
not listed: [5] | [6] | [7] | [16] | [18]
inactive: all other assays above

O=[N+]([O-])c1ccccc1CCl
not listed: [1] | [16] | [17] | [18]
inactive: all other assays above

O=Cc1ccc(Cl)cc1Cl
inactive: [1] | [3] | [4] | [5] | [13] | [6] | [7] | [15] | [8] | [9]

CC(C)(C)c1cc([N+](=O)[O-])cc([N+](=O)[O-])c1O
active: [1] 12.2 µM | [5] 21.6 µM | [13] 24.3 µM | [17] 6.84 µM | [15] 15.3 µM
inactive: [4] | [6] | [14] | [9] | [11] | [12]

COP(=S)(OC)Oc1ccc([N+](=O)[O-])cc1Cl
active: [18] 6.86 µM | [15] 48.6 µM
inactive: [2] | [4] | [8] | [16] | [9] | [10] | [11] | [12]

CC1Sc2c(C(=O)O)c(=O)c3cc(F)c(N4CCNCC4)cc3n21 (configuration not stated)
not listed: [1] | [7]
inactive: all other assays above

CN(C)c1ccc(N(C)C)cc1
inactive: [1] | [4] | [13] | [17] | [14] | [15] | [10] | [11]
active: [2] 30.7 µM | [5] 24.4 µM | [6] 24.4 µM
